What all share (conditions): mRNA level, 48 h; actives raise or lower the signal
Read-out in one test: HGF (gene 3082)
The experiment in a line: LTEA_HepaRG_HGF: Life Technologies and Expression Analysis (LTEA) Assay for Hepatocyte Growth Facto (HGF) using HepaRG (AID 2283505). In short, it runs like this:
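Gain or loss of HGF mRNA in human HepaRG liver cells after 48 h chemical exposure; eight concentrations up to 100 uM with 0.5% DMSO vehicle, quantified by TaqMan qRT-PCR.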

Read-out in test [1]: Insulin Like Growth Factor 1 (IGF1), IGF1 (gene 3479)
The experiment in a line: LTEA_HepaRG_IGF1: Life Technologies and Expression Analysis (LTEA) Assay for Insulin Like Growth Factor 1 (IGF1) using HepaRG (AID 2283506). In short, it runs like this: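 qRT-PCR readout of IGF1 mRNA, normalized to three housekeeping genes, after 48 h chemical exposure of HepaRG cells. Concentrations: 8-point half-log series, top 100 uM, 0.5% DMSO vehicle. Gain or loss fitted against DMSO baseline.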

Read-out in test [2]: Intercellular Adhesion Molecule 1 (ICAM1), ICAM1 (gene 3383)
The test is described as follows: LTEA_HepaRG_ICAM1: Life Technologies and Expression Analysis (LTEA) Assay for Intercellular Adhesion Molecule 1 (ICAM1) using HepaRG (AID 2283507). In short, it runs like this: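 Gain or loss of transcript in HepaRG hepatic cells is quantified by qRT-PCR after 48 h chemical exposure (up to 100 uM, half-log steps), with DMSO as baseline.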

Read-out in test [3]: Insulin-like growth factor-binding protein 1 (IGFBP1), IGFBP1 (gene 3484)
The experiment in a line: LTEA_HepaRG_IGFBP1: Life Technologies and Expression Analysis (LTEA) Assay for Insulin-like growth factor-binding protein 1 (IGFBP1) using HepaRG (AID 2283508). The gist of the method:
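mRNA induction or loss was quantified by qRT-PCR after 48 h chemical exposure of human HepaRG cells, with 0.5% DMSO as vehicle and baseline. Concentration-response over eight points up to 100 uM.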

Read-out in test [4]: Interleukin 6 (IL6), IL6 (gene 3569)
The test is described as follows: LTEA_HepaRG_IL6: Life Technologies and Expression Analysis (LTEA) Assay for Interleukin 6 (IL6) using HepaRG (AID 2283509). The gist of the method:
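qRT-PCR read-out of IL6 transcript, normalized to three housekeeping genes, after 48 h chemical exposure of HepaRG cells; 8-point half-log series, top 100 uM, 0.5% DMSO vehicle. Bidirectional curve fitting against DMSO baseline.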

Read-out in test [5]: Interleukin 6 Receptor (IL6R), IL6R (gene 3570)
The test is described as follows: LTEA_HepaRG_IL6R: Life Technologies and Expression Analysis (LTEA) Assay for Interleukin 6 Receptor (IL6R) using HepaRG (AID 2283510).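 As to AC50: differentiated human HepaRG liver cells in serum-free induction medium; TaqMan qRT-PCR signal normalized to ACTB GAPDH and POLR2A housekeeping genes.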 In short, it runs like this:
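HepaRG, 48 h exposure, 8-pt half-log series, top 100 uM, 0.5% DMSO vehicle, duplicates. Read-out: TaqMan qRT-PCR of IL6R transcript, housekeeping-gene normalized. Gain or loss fitted relative to DMSO baseline.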

Read-out in test [6]: Potassium channel subfamily K member 1 (KCNK1), KCNK1 (gene 3775)
The experiment in a line: LTEA_HepaRG_KCNK1: Life Technologies and Expression Analysis (LTEA) Assay for Potassium channel subfamily K member 1 (KCNK1) using HepaRG (AID 2283511). In short, it runs like this:
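HepaRG, 48 h exposure, 8-pt half-log series top 100 uM, 0.5% DMSO vehicle, duplicates. Readout: KCNK1 transcript by qRT-PCR (Fluidigm array), housekeeping-normalized; bidirectional curve fit relative to DMSO baseline.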

Read-out in test [7]: Keratin 19 (KRT19), KRT19 (gene 3880)
The test is described as follows: LTEA_HepaRG_KRT19: Life Technologies and Expression Analysis (LTEA) Assay for Keratin 19 (KRT19) using HepaRG (AID 2283512). In short, it runs like this: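 Gene-expression endpoint in the human liver line HepaRG after 48 h exposure to up to 100 uM test chemical with 0.5% DMSO vehicle; KRT19 mRNA by qRT-PCR, analyzed bidirectionally versus DMSO.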

Read-out in test [8]: JUN Transcription Factor, JUN (gene 3725)
The test is described as follows: LTEA_HepaRG_JUN: Life Technologies and Expression Analysis (LTEA) Assay for JUN Transcription Factor using HepaRG (AID 2283513). The gist of the method: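 HepaRG, 48 h exposure, 8-pt half-log series top 100 uM, 0.5% DMSO, duplicate. JUN mRNA by qRT-PCR (Fluidigm), housekeeping-normalized (ACTB/GAPDH/POLR2A); bidirectional curve fit vs DMSO baseline.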

Structures are written as SMILES. Values joined by “and” are separate entries in the source; they are usually repeats but may differ in a detail not shown here. Equal entries are not always repeated. The source holds several records for some structures; these can differ, active in one and inactive in another. Active and inactive are the calls of the source. The calls were made as follows: active = hit-call score of the fitted dose curve at least 0.9, where 1 is the maximum; inactive = score below 0.9.

For the compound `CCOC(=O)CC(SP(=S)(OC)OC)C(=O)OCC` (stereo not drawn), the call (with HGF (gene 3082); in [1]; in [2]; in [3]; in test [4]; in test [5]) was inactive. The result in [6], in test [7] and in test [8] was inactive.

With `COc1ccc(C(c2ccc(OC)cc2)C(Cl)(Cl)Cl)cc1`, the outcome (with HGF (gene 3082); in test [2]; in [4]; in test [5]; in test [6]; in test [8]) was inactive. The results for the AC50 in [1], in test [3] and in test [7] were 56.5 µM (active), 72.3 µM (active) and 74.2 µM (active), respectively.

Turning to `CNC(=S)S`, the outcome (with HGF (gene 3082); in test [1]; in test [2]; in test [3]; in test [4]; in test [5]) was inactive. In addition, the compound was called inactive in [6], in test [7] and in test [8].

Regarding `COc1nc(NC(C)C)nc(NC(C)C)n1`, the call (with HGF (gene 3082); in test [2]; in test [3]; in [4]; in test [5]; in test [6]) was inactive. The compound was called inactive in test [8]. The AC50 was 66.2 µM (active) in test [1] and 39.4 µM (active) in test [7].

In the case of `CCCN(CCC)c1c([N+](=O)[O-])cc(S(N)(=O)=O)cc1[N+](=O)[O-]`, the result (in the test with HGF (gene 3082); in [1]; in test [2]; in test [5]; in test [6]; in [7]) was inactive. Besides, the AC50 in test [1] was 93.4 µM (active); in [2], 94.8 µM (active) and 85.4 µM (active); in test [3], 92.9 µM (active) and 36.6 µM (active) and 78.9 µM (active); in test [4], 93.1 µM (active) and 85.4 µM (active) and 91 µM (active); in [5] it was 68.4 µM (active) and 70 µM (active); in test [6] it was 93.5 µM (active). Also, the AC50 in test [7] is 93.8 µM (active) and 72.5 µM (active); in [8] it was 94.2 µM (active) and 79.3 µM (active) and 74.8 µM (active).

Regarding `CC(Oc1ccc(Cl)cc1Cl)C(=O)O` (stereo not drawn), the outcome (with HGF (gene 3082); in test [1]; in test [2]; in [3]; in test [4]; in test [5]) was inactive. For the same compound, the compound was called inactive in [6], in test [7] and in test [8].

`CC(C)(C)c1ccc(CSc2cnn(C(C)(C)C)c(=O)c2Cl)cc1`: the call (with HGF (gene 3082); in [5]; in test [6]; in test [8]) was inactive. Besides, the half-maximal activity concentration (AC50) in test [1] is 1.88 µM (active); in [2] it was 2.69 µM (active); in test [3], 3.43 µM (active); in test [4], 2.84 µM (active); in [7] it was 1.58 µM (active).

For the compound `CCOC(=O)C(Cl)Cc1cc(-n2nc(C)n(C(F)F)c2=O)c(F)cc1Cl` (stereo not drawn), the call (with HGF (gene 3082); in [1]; in test [2]; in test [3]; in [4]; in test [5]) was inactive. Further, the compound was called inactive in [6], in test [7] and in test [8].

As for `CC(C)C1(C)N=C(c2nc3ccccc3cc2C(=O)O)NC1=O` (stereo not drawn), the outcome (with HGF (gene 3082); in test [1]; in test [2]; in test [3]; in [4]; in [5]) was inactive. The compound was classed as inactive in [6], in test [7] and in [8].

On to `N#CC(CCc1ccc(Cl)cc1)(Cn1cncn1)c1ccccc1` (stereo not drawn), for which the AC50 in the test with HGF (gene 3082) was 93.6 µM (active); in test [1], 50 µM (active); in test [2], 71.6 µM (active); in test [3], 74.4 µM (active); in [4], 80.2 µM (active); in test [6], 44.6 µM (active). Besides, the half-maximal activity concentration (AC50) in test [8] was 90.3 µM (active). For the same compound, the compound was called inactive in [5] and in test [7].

As for `Oc1ccccc1-c1ccccc1`, the compound was classed as inactive (in the test with HGF (gene 3082); in [1]; in test [2]; in test [3]; in test [4]; in test [5]). Besides, the compound was called inactive in test [6], in [7] and in test [8].

With `CCCCNC(=O)OCC#CI`, the compound was called inactive (with HGF (gene 3082); in [1]; in test [2]; in test [3]; in test [4]; in [5]). Besides, the compound was classed as inactive in test [6], in test [7] and in test [8].

The term AC50 denotes the midpoint of the concentration-response curve, whichever way the signal moves.

Values taken from PubChem BioAssay (EPA / NIEHS).
